From PubChem
Shown are actives, neighbours in structure and some others; about 11% of the full set was active somewhere.
HttQ103 aggreg – reduces HttQ103-GFP aggregates in PC12 cells; PC12 HttQ103-GFP aggregates, Acumen cytometry, 40 h; Potency, µM (doses to about 46.1 µM), inactives show at the highest dose activity change, negative = inhibition, actives largely listed as inhibitors; 220,000 compounds, 1.1% hits; also: potency is read from the fitted curve at half-maximal effect; % is scaled to controls: 0 for no effect and ±100 for the full control effect; nearly all actives have a fitted effect of over 60% in size
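Aggregate formation scored by laser-scanning cytometer (488 excitation, 500–530 emission) in lysed PC12 cells expressing Q103-GFP after 100 nM tebufenozide induction; library tested in dose series, with ATPLite reagent added in the multiplex.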
ALDH1A1 inh – inhibitors of human aldehyde dehydrogenase 1A1; P00352; Purified ALDH1A1, NADH fluorescence, propionaldehyde substrate; AID 1030; 220,000 compounds, 7.3% hits; Potency, µM (titrated, usually from 75.3 µM), without a hit: at the highest dose activity, negative = inhibition, hits mostly inhibitors; active = well fitted inhibition curve with a large enough effect, not every such curve was filed as active; inconclusive = small, poorly fitted or top-dose-only effect, or another doubt; inactive = no such curve, though single readings can be large or run the other way;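 also: potency is read from the fitted curve at half-maximal effect; plate controls were no enzyme wells and a reference inhibitor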
Target sequence (P00352 whole entry, looked up): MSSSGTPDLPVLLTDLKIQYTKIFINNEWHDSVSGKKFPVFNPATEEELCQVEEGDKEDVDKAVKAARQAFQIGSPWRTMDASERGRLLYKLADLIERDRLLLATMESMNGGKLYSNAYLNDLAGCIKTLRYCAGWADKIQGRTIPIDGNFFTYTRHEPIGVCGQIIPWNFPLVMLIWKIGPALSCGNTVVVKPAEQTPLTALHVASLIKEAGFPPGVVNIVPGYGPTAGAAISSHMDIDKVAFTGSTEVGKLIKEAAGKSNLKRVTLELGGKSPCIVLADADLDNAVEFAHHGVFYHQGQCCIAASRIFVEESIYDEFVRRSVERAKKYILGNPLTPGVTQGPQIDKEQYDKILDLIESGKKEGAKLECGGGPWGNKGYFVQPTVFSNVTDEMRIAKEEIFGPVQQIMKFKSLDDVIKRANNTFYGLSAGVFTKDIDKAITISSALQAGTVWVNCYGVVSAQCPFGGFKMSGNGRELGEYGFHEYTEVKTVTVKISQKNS
CBFb-RUNX1 inh – blocks binding between human CBF-beta and RUNX1. Q01196+Q13951. AlphaScreen CBFb-His/RUNX1-biotin binding, biochemical. Potency, µM (top dose mostly 59.8 µM), for inactives: at the highest dose activity, negative = inhibition, hits mostly inhibitors. 230,000 tested, under 10 active. AID 1477; also: % of control where 0% means no effect
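AlphaScreen binding: CBFb-His and RUNX1-biotin (30 nM each) preincubated 20 min, compound added for 15 min, then nickel and streptavidin beads for 90 min, all at room temperature. Disruption of the interaction by any mechanism counts as activity.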
PNC assembly inh – blocks assembly of the perinucleolar compartment; 140,000 compounds, 3.1% hits; PC3M PTB-GFP, PNC prevalence imaging, 16 h; hits give low values; AID 2417; activity change (PNC), negative = inhibition, % at 10 µM;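 active = readout at or below -70, meaning at least 70% loss of cells showing the perinucleolar compartment, a nuclear body marking cancer cells; inconclusive = readout between -30 and a set limit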;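 also: plate controls were DMSO wells for no effect and camptothecin positive control wells for full effect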
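Read-out is percentage of cells bearing a perinucleolar compartment, from automated 20x imaging of fixed, Hoechst-stained PC3M PTB-GFP cells. Cells were seeded 4 h, then exposed 16 h to compound (23 nl of library stock) in duplicate plates.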
HPGD block – HPGD (human) dehydrogenase inhibition; P15428; purified HPGD, NADH fluorescence kinetic, PGE2 substrate; Potency, µM, for the others: at the top dose activity change, negative = inhibition, actives largely listed as inhibitors; 150,000 compounds, 4.3% hits; active = well fitted inhibition curve with a large enough effect, not every such curve was filed as active; inconclusive = small, poorly fitted or top-dose-only effect, or another doubt; inactive = no such curve, though single readings can be large or run the other way; also: potency is read from the fitted curve at half-maximal effect; % is scaled to controls: 0 for no effect and ±100 for the full control effect
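20 nM HPGD preincubated 15 min at room temperature with compound in 50 mM Tris-HCl pH 8, 0.01% Tween 20. Started with 1 mM NAD+ and 30 uM prostaglandin E2; NADH fluorescence (360/450 nm) read 5 times over 30-s intervals, last minus first.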
HTT ATP protect – cytoprotection in Huntington HTT-Q103 PC12 cell model. AID 1471. PC12 HTT-Q103 induced, cytoprotection, ATP luminescence, 40 h. Potency, µM (top dose mostly 56.4 µM), inactives show cytoprotection (ATP increase), usual class: activators. 230,000 compounds, 0.14% hits; also: potency is read from the fitted curve at half-maximal effect; % of control where 0% means no effect; nearly all actives have a fitted effect of over 45% in size
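PC12 cells with ecdysone-inducible HTT exon 1 Q103-GFP, induced with 100 nM tebufenozide and co-treated with library compounds in a dose series (1536-well, 1500 cells/well). Cytoprotection read as ATP content by ATPlite luminescence.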
* = called active by the depositor; ? = inconclusive; . = no result given; [ ] = dose if it differs, or a comment. Unless noted, calls follow the shape of the dose curve; as a rule, active = well fitted curve in the direction sought with a large enough effect; inconclusive = small, poorly fitted or top-dose-only effect, or another doubt; inactive = no such curve, though single readings can be large; an effect the other way counts as inactive or inconclusive.

SMILES	HttQ103 aggreg	ALDH1A1 inh	CBFb-RUNX1 inh	PNC assembly inh	HPGD block	HTT ATP protect
O=C1C[C@H](c2ccccc2)Oc2cc(O)cc(O)c21	.	0%	2%[21.7 µM]	.	-11%	-22%[1.9 µM]
COc1ccc(C(C)=O)cc1CSc1nnc(Nc2ccc(C)cc2)s1	-33%	?	7%	-113*	?	4%[10 µM]
CCOc1ccc(NC(=O)CSc2nc3cccnc3n2CC)cc1	-7%	-3%	3%	15	-2%	2%
Clc1cccc(Cl)c1CSc1nnc(CN2CCOCC2)n1-c1ccccc1	-1%	-7%	1%	12	-6%	-33%
Cc1sc2nc(C3CC3)nc(NCCNS(C)(=O)=O)c2c1C	-14%	32µM*	-2%	0	-2%	-18%[10 µM]
COC(=O)c1cc(NC(=O)CN(c2ccc(OC)cc2)S(=O)(=O)c2ccc(F)cc2)ccc1Cl	8%	12%	6%	-119*	-6%	21%[10 µM]
O=C(/C=C/c1ccccc1[N+](=O)[O-])N1CCCCC1	-18%	?	-9%	.	.	?
COc1cccc(NC(=S)NCc2cccs2)c1	-6%	-9%	6%	-7	18µM*	?
CC1(C)COC(/C=C/c2cccc([N+](=O)[O-])c2)=N1	5%[9.22 µM]	14µM*	-5%	.	.	52%[10 µM]
O=C(c1cnccn1)N1CCC2(CC1)CN(Cc1cc(C(F)(F)F)cc(C(F)(F)F)c1)C2	.	4%	.	.	-1%	8%
COc1ccc(-c2noc(CCC(=O)NCCN(C)Cc3ccccc3)n2)cc1	-4%	7%	0%	34	16µM*	-3%
Cc1noc(C)c1-c1nccc(N2CCNCC2)n1	.	5%	.	.	-6%	11%
CCOC(=O)c1[nH]c2c(c1C)C(=O)CC(c1ccc(OC)c(OC)c1)C2 (configuration not stated)	-9%	11%	5%	-20	-1%	-4%
O=C(c1ccccc1)c1c2c(cc3sc4ccccc4[n+]13)-c1cccc3cccc-2c13	7.9µM*	-7%	?	-14	-8%	.
Cc1ccc(C(=O)NC(=S)NCC(=O)c2ccccc2)cc1	14%	?	2%	-29	-12%	-5%
O=C(O)c1ccccc1C(=O)Nc1cc2c(cc1Br)-c1ccccc1C2=O	.	5%[13.5 µM]	.	.	-13%	-15%[10 µM]
Cc1cc(C(=O)Cn2ncc(Cl)c(Cl)c2=O)c(C)n1CC(F)(F)F	?	?	-9%	-23	-1%	-4%[10 µM]
NC(=O)c1cnn(Cc2ccc(Cl)cc2)c1N	9%	6%	4%	14	-1%	-14%[10 µM]
COc1ccc(-c2cc(C(=O)N3CCc4ccccc4C3)no2)cc1OC	-17%	?	1%	43	11µM*	-44%
COc1ccccc1C[C@@H](Cc1nc2ccccc2[nH]1)c1nc2ccccc2[nH]1	.	.	.	.	.	2%
Cc1cc(C(=O)CCl)c(C)n1CCc1ccc(F)cc1	?	0.4µM*	-6%	.	.	7%
COc1ccc(C(C)C)cc1S(=O)(=O)N1CCN(C)CC1	13%[9.22 µM]	?	2%	54	-3%	12%
O=C(Nc1ccccc1C(=O)O)c1cncc(Br)c1	43%	14µM*	1%	17	-26%	-18%
COc1ccc(C(=O)/C=C/c2ccc(OC3CSC3)cc2)cc1OC	2%	?	-3%	26	14µM*	7%[10 µM]
COc1ccc(C(CNC(=O)c2ccc(S(=O)(=O)N3CCOCC3)cc2)N2CCCCC2)cc1 (configuration not stated)	-3%	?	3%	9	-3%	-14%[0.074 µM]
SMILES	HttQ103 aggreg	ALDH1A1 inh	CBFb-RUNX1 inh	PNC assembly inh	HPGD block	HTT ATP protect
CCOc1ccc(N2C(=O)CN(O)C=C3N=c4ccccc4=C32)cc1	-12%	10µM*	11%	.	.	-27%
CC=C1C2C=C(C)CC1(N)c1ccc(=O)[nH]c1C2 (configuration not stated)	.	-2%	3%	.	.	-13%
COCCCNC(=O)CC(C)c1ccccc1 (configuration not stated)	1%	21%	6%	-3	16µM*	17%[0.074 µM]
CC(C)(C)c1nc(NC(=O)Nc2ccccc2)sc1Br	11µM*	?	-2%	.	.	-129%
CC(C)(C)C(=O)Nc1ccccc1C(=O)Nc1ccccn1	5%	-12%	-5%	-100*	-11%	-7%[10 µM]
Cc1ccccc1C=Nc1ccccc1C(N)=O	?	?	1%	-86*	?	-45%[10 µM]
CN(C1CCCCC1)S(=O)(=O)c1ccc(C(=O)N2CCN(c3nc4ccccc4s3)CC2)cc1	-16%	4%	-2%	?	-15%	9%[10 µM]
NNc1ccccc1C(F)(F)F	15%	18µM*	-8%	.	.	-7%[10 µM]
CSc1nnc(C)c(/C=C/Nc2ccc(F)cc2)n1	-10%	-7%	-3%	28	-15%	-19%
N=c1oc2ccc3ccccc3c2cc1-c1nnc2n1CCCCC2	-3%	?	7%	-114*	?	-17%[10 µM]
Cc1cccc(N(C(=O)c2cnc3n(c2=O)CCS3)C2CCCCC2)c1	-23%	-2%	4%	1	-22%	1%[10 µM]
COc1ccc(CNc2nc(-c3ccccc3)nn2C(=O)c2cccs2)cc1	8%[1.84 µM]	25µM*	3%	29	-29%	-6%
